Assay outcomes deposited in PubChem BioAssay by National Center for Advancing Translational Sciences (NCATS).
TDP1 block: qHTS Assay for Inhibitors of Tyrosyl-DNA Phosphodiesterase (TDP1); Tyrosyl-DNA phosphodiesterase 1 (Homo sapiens), Q9NUW8; actives 0.28% (n = 350,000); recombinant TDP1, AlphaScreen DNA substrate cleavage; Potency, µM (series often up to 130 µM), for inactives: top-dose activity change, negative = inhibition, usual class: inhibitors; note: potency is the fitted concentration of half-maximal effect; % is set by controls: 0 for no effect and ±100 for the full control effect; nearly all actives have a fitted effect of over 40% in size
Target sequence (Q9NUW8 whole entry, looked up): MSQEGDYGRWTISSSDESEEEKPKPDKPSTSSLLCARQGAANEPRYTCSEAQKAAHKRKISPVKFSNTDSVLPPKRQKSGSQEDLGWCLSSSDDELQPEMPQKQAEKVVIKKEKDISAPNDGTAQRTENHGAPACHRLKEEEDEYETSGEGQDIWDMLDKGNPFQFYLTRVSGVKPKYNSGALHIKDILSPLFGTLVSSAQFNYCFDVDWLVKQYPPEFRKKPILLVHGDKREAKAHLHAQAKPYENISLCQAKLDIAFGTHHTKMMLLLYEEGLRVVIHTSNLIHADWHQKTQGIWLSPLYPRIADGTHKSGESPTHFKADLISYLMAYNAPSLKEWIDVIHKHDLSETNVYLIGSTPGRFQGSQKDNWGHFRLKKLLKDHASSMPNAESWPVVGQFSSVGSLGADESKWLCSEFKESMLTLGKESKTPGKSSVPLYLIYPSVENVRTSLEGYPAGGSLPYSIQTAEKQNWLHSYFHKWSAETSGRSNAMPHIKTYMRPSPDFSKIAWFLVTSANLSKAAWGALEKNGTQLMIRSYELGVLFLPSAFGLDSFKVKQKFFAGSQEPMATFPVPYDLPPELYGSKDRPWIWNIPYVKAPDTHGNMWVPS
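Enzyme-compound mixtures sat 15 min at room temperature, followed by a 5 min reaction with 15 nM final substrate and 10 min with AlphaScreen beads. Recombinant human Tdp1 was used at 1 nM final.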
TDP1 cell noCPT: qHTS for Inhibitors of human tyrosyl-DNA phosphodiesterase 1 (TDP1): qHTS in cells in absence of CPT. AID 686978, 2013. actives 15% (n = 420,000). Potency, µM (doses to about 46.2 µM), for inactives: at the highest dose activity change, negative = growth inhibition, actives largely listed as inhibitors. DT40 Tdp1-/- hTDP1 cells, no CPT, ATP luminescence, 48 h; note: potency is the fitted concentration of half-maximal effect; % is set by controls: 0 for no effect and ±100 for the full control effect; nearly all actives have a fitted effect of over 55% in size
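Seeded 400 DT40-hTDP1 cells/well (vehicle DMSO, no 20 nM CPT); pinned compounds; ≥48 hr at 37 °C; CellTiter-Glo luminescence as viability measure.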
uPA generation: qHTS for Inhibitors of Cell Surface uPA Generation; actives 0.31% (n = 330,000); Potency, µM (top dose mostly 38.3 µM), for inactives: at the top dose activity change, negative = inhibition, hits mostly inhibitors; cell surface uPA generation assay, qHTS; AID 540303, 2011; active = well fitted inhibition curve with a large enough effect; inconclusive = small, poorly fitted or top-dose-only effect; inactive = no such curve, though single readings can be large or run the other way; tested in mouse RAW 264.7 cells; note: potency is the fitted concentration of half-maximal effect; % is set by controls: 0 for no effect and ±100 for the full control effect; nearly all actives have a fitted effect of over 55% in size
miR-21 act: qHTS Assay for Modulators of miRNAs and/orActivators of miR-21. HeLa miR-21 FLuc reporter, luciferase, 48 h. Potency, µM (highest dose often 38.3 µM), for inactives: at the top dose activity change, positive = activation, actives largely listed as activators. 340,000 tested, under 10 active;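 note: % of control where 0% means no effect; miR-21 action dims this reporter so a rising signal means less miR-21 action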
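HeLa miR-21-FLuc reporter line, endogenous miR-21; 2000 cells/well in DMEM/10% FBS; compound titration up to ~40uM final, 48 h, 37 degree Celsius; luciferase detection reagent, 15 min lysis, CCD luminescence.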
DT40 TDP1 CPT: qHTS for Inhibitors of human tyrosyl-DNA phosphodiesterase 1 (TDP1): qHTS in cells in presence of CPT; chicken DT40 Tdp1-/-;hTDP1 cells + 20 nM CPT, ATP luminescence, 48 h; Potency, µM (highest dose often 46.2 µM), for the others: at the top dose activity change, negative = growth inhibition, most hits filed as inhibitors; actives 12% (n = 420,000); AID 686979, 2013; note: potency is the fitted concentration of half-maximal effect; % is set by controls: 0 for no effect and ±100 for the full control effect; nearly all actives have a fitted effect of over 55% in size
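Cell growth measured by CellTiter-Glo luminescence after a minimum 48 h, 37 C compound exposure with 20 nM CPT in Tdp1-knockout DT40 cells stably expressing hTDP1, seeded 400/well; qHTS titration format.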
* = called active by the depositor; ? = inconclusive; . = no result given; [ ] = another dose, or the depositor's remark. Shown are actives, neighbours in structure and some others; about 16% of the full set was active somewhere. Unless noted, calls come from the whole dose curve; as a rule, active = well fitted curve in the direction sought with a large enough effect; inconclusive = small, poorly fitted or top-dose-only effect, or another doubt; inactive = no such curve, though single readings can be large; an effect the other way counts as inactive or inconclusive.

SMILES | TDP1 block | TDP1 cell noCPT | uPA generation | miR-21 act | DT40 TDP1 CPT
Cc1cc(C)nc(-n2nc(C)cc2NC(=O)CNC(C)c2ccccc2)n1 (configuration not stated) | 3.9% | 20.6µM* | -0.6% | -2.7% | ?
Cc1ccccc1C(=O)Nc1ccccc1C(=O)NCC(C)C | -5.5% | ? | -7.0% | 3.5% | ?
CCc1cccc(NS(=O)(=O)c2ccc3c(c2)n(C)c(=O)n3C)c1 | . | 9.2µM* | -5.2% | 10.7% | 10.3µM*
O=C1N/C(=C/c2ccc(N3CCOCC3)o2)C(=O)N1c1ccccc1 | -2.4% | 9.2µM* | -6.9% | 15.9% | 11.6µM*
CC(=O)N1c2ccc(S(=O)(=O)NCCC(=O)NCc3ccc(Cl)cc3)cc2CC1C (configuration not stated) | 1.9% | 14.6µM* | -5.5% | 9.3% | ?
CCc1nc2c(OCCn3cccc3)cccn2c1N(C)C(=O)C1CC1 | . | ? | . | . | -22.0%
Cc1ccc(C)c(S(=O)(=O)/N=C2\C=C(NS(=O)(=O)c3ccccc3)C(=O)c3ccccc32)c1 | . | 16.4µM* | 1.1% | 0.7% | 16.4µM*
O=C(CSc1nnc(CNC(=O)c2ccc(F)cc2)o1)c1ccccc1 | 2.1% | ? | -2.9% | -2.1% | -26.7%
Clc1cccc(CNc2ccn3nc(-c4ccccc4)cc3n2)c1 | . | 20.6µM* | . | . | 23.1µM*
Cn1c(=O)n(C)c2cc(S(=O)(=O)NCc3ccccc3)ccc21 | -1.0% | ? | -3.7% | 1.8% | ?
Cc1ccc(-c2nnc(Nc3cccc(O)c3)c3ccccc23)cc1S(=O)(=O)N1CCOCC1 | 4.8%[12.3 µM] | 11.6µM* | . | 24.5% | ?
CC(C)(C)C(=O)Nc1ccccc1C(=O)NCCCn1ccnc1 | 8.3% | 3.0% | -0.5% | -0.8% | 12.8%
Cc1cccc(C(=O)Oc2csc(=S)n2C(=O)c2cccc(C)c2)c1 | 2.2% | -21.4% | 2.4% | 0.6% | 8.0%
CNC(C)C#Cc1ccc2oc3cccc(OC)c3c(=O)c2c1 (configuration not stated) | . | ? | ? | -45.2% | ?
COc1cc(C(=O)Nc2cc(C)nn2-c2ccccc2)cc(OC)c1OC | 4.4%[0.0935 µM] | ? | -13.2% | 7.6% | -35.0%
Cc1cc(OCCn2cnc3ccccc3c2=O)cc(C(C)C)c1 | -1.2% | ? | 0.1% | -6.5% | -22.8%
COCC1CCCN(C(=O)c2ccc3oc(Cc4ccc(Cl)cc4)nc3c2)C1 (configuration not stated) | 0.7% | 8.2µM* | 0.8% | 2.7% | 23.1µM*
COc1ccc(OC)c(NC(=O)CCNS(=O)(=O)c2ccc3[nH]c(=O)oc3c2)c1 | 1.6% | 17.3% | -0.9% | 0.0% | -1.2%
CC1(C)NC(=O)N(CC(=O)Nc2cc(S(=O)(=O)N3CCOCC3)ccc2N2CCOCC2)C1=O | -4.7% | . | . | -0.3% | .
COc1ccccc1C1CC(c2ccc(Cl)cc2)Nc2ncnn21 (configuration not stated) | 1.1% | 20.6µM* | 4.3% | -1.3% | 14.6µM*
O=C(Cn1c(-c2cccs2)cc2ccccc21)NCCCN1CCN(c2ccc(F)cc2)CC1 | 3.7% | 23.1µM* | . | -3.5% | 23.1µM*
CCCc1cc(=O)oc2cc(OCC(=O)N3CCN(C(=O)C4COc5ccccc5O4)CC3)ccc12 (configuration not stated) | 5.1% | 5.8µM* | 0.0% | 23.8% | ?
CC[C@@]1(C(=O)OC)N[C@H](CN(C)C(=O)NC(C)C)[C@@H]2C(=O)N(Cc3ccccc3)C(=O)[C@@H]21 | 1.0% | ? | 1.9% | . | -29.4%
CCCCNC(=O)c1sc2ncccc2c1-n1cccc1 | 5.3% | -28.3% | . | -34.4% | 11.6µM*
O=C(NNC(=O)c1ccc(S(=O)(=O)N2CCCCC2)cc1)c1ccccc1 | 11.0% | -8.9% | 5.9% | 0.5% | -8.1%
SMILES | TDP1 block | TDP1 cell noCPT | uPA generation | miR-21 act | DT40 TDP1 CPT
CC1=Nc2cc(C(=O)NCCCOC(C)C)ccc2Sc2ccc(C)cc21 | 7.4% | 4.61µM* | -5.4% | 14.1% | 5.17µM*
Cc1ccc(C(=O)O)cc1-c1ccc(/C=C2/NC(=O)N(c3ccccc3)C2=O)o1 | 1.58µM* | -13.8% | 1.2% | -25.2% | 1.2%
CC(C)CCn1c(=O)c2sccc2n2c(CCCC(=O)Nc3ccc(C(C)C)cc3)nnc12 | 5.1% | 14.6µM* | . | -3.0% | ?
COc1cccc(/C=N\NC(=O)C2C(=O)NCC2c2ccccc2)c1O (configuration not stated) | 0.0% | 23.1µM* | -12.3% | 16.3% | ?
Cc1ccc(-n2nc(C)c3c(C(=O)Nc4ccccc4C(F)(F)F)cc(C)nc32)cc1 | -10.6% | ? | . | 5.2% | ?
CCOc1ccc(CC(=O)NNC(=S)Nc2ccccc2)cc1Br | 9.3% | -28.6% | 2.7% | -6.9% | ?
COc1ccc(C(C)C)cc1S(=O)(=O)Nc1ccccn1 | 0.5% | -1.6% | 0.9% | -7.7% | 2.5%
Cc1ccc(C2CC(=O)N(Cc3ccc(F)cc3)c3c2c(C)nn3-c2nc(C)cc(C)n2)cc1 (configuration not stated) | 4.7% | ? | . | 0.2% | ?
O=[N+]([O-])c1ccc(Sc2nnnn2-c2ccccc2)c(Cl)c1 | 5.1% | 20.6µM* | . | ? | ?
CCc1ccc2[nH]c(=O)c(CN(CCCN3CCOCC3)C(=O)Nc3ccccc3)cc2c1 | 4.7% | 20.6µM* | -6.6% | 18.9% | 23.1µM*
COc1ccc(OC)c(C2=NS(=O)(=O)N(C)C(C(=O)Nc3ccc(F)cc3F)=C2)c1 | 5.0% | 7.31µM* | -12.3% | 16.2% | 16.4µM*
COc1ccc(C(C)(NC(C)=O)c2nc(-c3cc(F)cc(F)c3)cs2)cc1 (configuration not stated) | . | 20.6µM* | . | . | 16.4µM*
COc1ccccc1N1CCN(Cc2cc(=O)c(OCC#N)co2)CC1 | 0.3% | 21.2% | 3.5% | 2.1% | -3.8%
CC1CCN(C(=O)c2[nH]c(C(F)(F)F)nc2-c2ccccc2)CC1 | . | 11.2% | . | . | 1.5%
Cc1cc(=O)oc2cc(NC(=O)CCCC(=O)O)ccc12 | 5.9% | 2.5% | 3.0% | -4.7% | 1.8%
O=C(NC1CCCCC1)C(c1cccs1)N(C(=O)C(F)(F)F)c1ccccc1 (configuration not stated) | -2.0% | -16.4% | 2.6% | -2.2% | ?
CCCNC(=O)C1(C)CCCN(Cc2ccc(Oc3ccccc3)cc2)C1 (configuration not stated) | . | 18.4µM* | . | . | 20.6µM*
COc1ccccc1NCC(=O)N/N=C/c1cccnc1 | 9.3% | -0.2% | 6.7% | -1.5% | -13.9%
